Reference: the supplement of paper PMC6555819

What was measured:
Experiment in all cases: PBM binding z-score (relative to random genomic background probes); higher = stronger binding; sequences stand for … in GC…GCGATTGACAGCGTAGAATGAAGG
[1] = system: RARb homodimer (NR concentration 270 nM)
Procedure, shortened: (§1)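 Custom Agilent 4×180K protein-binding microarrays carried double-stranded probes. Their 34-nt variable regions held direct-repeat seeds, single-nucleotide variants, half-site ablations and random human genomic background sequences. Arrays were incubated 1 h with ligand-free nuclear receptor dimers in PBS pH 7.4, 2% milk, 0.02% Triton X-100, 1 mM DTT, 0.2 mg/mL BSA and 0.4 mg/ml salmon testes DNA. Antibodies against each partner (one per run) detected binding, and scanned fluorescence was regression-normalized. Binding z-scores use random background probes as reference.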

[2] = system: RARg:RXRa (NR concentration 270 nM, RXRa partner concentration 90 nM)
Procedure, shortened: as §1

[3] = system: RARg homodimer (NR concentration 270 nM)
Procedure, shortened: as §1

[4] = system: RXRa DBDmut IVT, anti-RXR (DBD mutation: RXRa K156A/R161A, NR concentration 90 nM)
Procedure, shortened: as §1

[5] = system: RXRa homodimer (NR concentration 180 nM)
Procedure, shortened: as §1

[6] = system: THRa:RXRa (NR concentration 90 nM, RXRa partner concentration 90 nM)
Procedure, shortened: as §1

[7] = system: THRa homodimer (NR concentration 90 nM)
Procedure, shortened: as §1

[8] = system: VDR:RXRa (NR concentration 270 nM, RXRa partner concentration 90 nM)
Procedure, shortened: as §1

[9] = system: VDR homodimer (NR concentration 270 nM)
Procedure, shortened: as §1

| Sequence | PBM binding z-score [1] | PBM binding z-score [2] | PBM binding z-score [3] | PBM binding z-score [4] | PBM binding z-score [5] | PBM binding z-score [6] | PBM binding z-score [7] | PBM binding z-score [8] | PBM binding z-score [9] |
| --- | --- | --- | --- | --- | --- | --- | --- | --- | --- |
| CGTCCAAGGTCAGAGTGGTCAGTGAATGCCGAGT | 3.83 | 4.78 | 5.48 | 2.94 | 3.42 | 3.59 | 1.9 | 3.87 | 2.23 |
| ATCTCTAGGTAAGACTCAGTTCAGTAAAGAACGC | 0.871 | 0.41 | 0.438 | 0.632 | 0.0419 | 0.985 | 0.878 | 1.12 | 1.74 |
| AGTCAAAGTTCAGCTAGGTAACGTAAGATATGCT | 3.28 | 4.23 | 5.17 | 3.2 | 2.96 | 2.46 | 0.0376 | 3.03 | 2.26 |
| CCTAGCATGCCAGGGTCACTCAAGCATTTCGCTT | 2.54 | 2.81 | 2.01 | 0.413 | 3.35 | 2.95 | 1.01 | 2.59 | 0.827 |
| AGTCAAAGTTAAGGACGAGGTAACGTAAAGCACG | 0.455 | 0.647 | 0.899 | -0.752 | 0.474 | 3.19 | 2.65 | -0.131 | -0.263 |
| TCAGACCGGTGAAGGTAACTCAGGTACGCAGTCG | 0.271 | 0.022 | -0.104 | 0.832 | 0.506 | 1.29 | -0.0547 | 0.501 | 0.152 |
| TTACCAAGGTGAAGGGCGTTGATCCCTCTGTAGA | 0.953 | 0.413 | 0.407 | -0.371 | 0.755 | 1.49 | 0.536 | 0.253 | -0.115 |
| CCGACTGGGGCAGAAAGGTTATCATACCATCCGG | 1.91 | 1.48 | 1 | -0.376 | 1.67 | 0.759 | -0.293 | 0.932 | -0.196 |
| TGAATGAGGTTATAAGATCAGGGTACGTTGCAAA | 0.678 | 1.49 | 1 | 0.96 | 2.09 | 2.04 | 0.622 | 1.79 | 1.73 |
| GCTTACGGGTCAATGGTTATAGCATGAATAGAAT | 2.28 | 4.02 | 3.9 | 1.65 | 4.17 | 1.87 | -0.17 | 2.99 | 0.787 |
| GCTGCTAAGTCAGGTTGGTCAGCTAACGGGTACG | 0.212 | -0.383 | -0.568 | -0.027 | -0.344 | -0.197 | -0.581 | -0.547 | -0.246 |
| AGTCAAAGTTCAGGACGAGGTAACATAAAGCACG | 3.26 | 4.89 | 4.71 | 3.19 | 3.25 | 3.73 | 1.55 | 3.13 | 2.24 |
| CTTACTGGGCCATCAGGTCATTGATATCAACGTT | 2.78 | 2.32 | 2.54 | 0.956 | 1.33 | 3.24 | 3.08 | 1.91 | 1.94 |
| TAGCCCAGGTCATTGGGCCAGTATAGTACGCATC | 2.76 | 3.9 | 4.11 | 2.29 | 3.37 | 3.36 | 1.65 | 3.03 | 2.16 |
| GCTTACGGGTCAAAGGTTATAGCATGAATAGAAT | 3.25 | 6.76 | 4.71 | 2.42 | 9.18 | 4.02 | 0.25 | 5.86 | 1.58 |
| CTAGACAGGTGAAAGGTAACTCAGTCTGGTACGC | 0.55 | 1.36 | 0.619 | -0.39 | 2.23 | 0.865 | -0.398 | 0.828 | -0.464 |
| ACTTACGGGTCAACGAGGTTCTAGCACGCGTATA | 3.24 | 5.08 | 4.31 | 2.18 | 5.1 | 3.34 | 0.629 | 6.52 | 2.01 |
| CCTGCTAGGTCAATGGTCCGCTAAAGCAGCTCGC | 2.71 | 3.34 | 3.91 | 1.71 | 1.57 | 2.19 | 0.549 | 0.759 | -0.203 |
| TCATATAGATAAACAGGTGAAAGTCCGTAAGTTA | 0.615 | 0.467 | 0.388 | 1.94 | 1.33 | 0.561 | 0.191 | 1.18 | 0.676 |
| TATACAGGGGCAAAGGCCAGAGTACGAATGTCGA | 1.74 | 1.95 | 1.85 | 0.806 | 1.49 | 0.569 | -0.328 | 1.03 | 0.679 |
| CCTACTGGGCCTAGGTCATTGATCAGTCAAAGCA | 2.06 | 2.02 | 1.46 | -0.592 | 1.34 | 2.07 | 0.765 | 0.813 | 0.74 |
| CGAACGAGGGCATGAGTTGCTAGCAAATGCCGAT | 0.64 | 1.05 | 1.42 | 2.17 | 0.709 | 1.11 | -0.232 | 0.671 | 1.05 |
| AGTCAAAGTTCACTAGGTATCGTAAGATTCAGCT | 3.71 | 4.66 | 5.74 | 4.28 | 3.72 | 1.51 | -0.258 | 3.89 | 4.12 |
| GGAACGAGGGCAAAGTTGATAGCGTCTGTCGACG | 1.32 | 2.22 | 1.75 | 2.69 | 2.17 | 1.38 | -0.194 | 1.39 | 1.43 |
| TCTATTAGTTGAAGGGCAACCGGCGAGTCCGTTT | 1.33 | 0.436 | 0.37 | 1.69 | 0.567 | 0.217 | 0.172 | 0.946 | 0.963 |
